Assay results from paper PMC4336329 (PLoS ONE, 2015).
Out of some 310,000 compounds screened, about 14,000 (4.5%) showed an effect of 50% or more. Effects have a minus sign here. The entries come from a sample that favours strong results as a whole.

target: human ether-à-go-go-related gene (hERG) potassium channel (human, UniProt Q12809); assay: primary screen, population patch clamp on CHO cells stably expressing hERG; higher = less effect of the substance
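Further: peak tail current of the secondary pulse compared with the same well before compound.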

Chain of human ether-à-go-go-related gene (hERG) potassium channel (Q12809 whole entry, looked up): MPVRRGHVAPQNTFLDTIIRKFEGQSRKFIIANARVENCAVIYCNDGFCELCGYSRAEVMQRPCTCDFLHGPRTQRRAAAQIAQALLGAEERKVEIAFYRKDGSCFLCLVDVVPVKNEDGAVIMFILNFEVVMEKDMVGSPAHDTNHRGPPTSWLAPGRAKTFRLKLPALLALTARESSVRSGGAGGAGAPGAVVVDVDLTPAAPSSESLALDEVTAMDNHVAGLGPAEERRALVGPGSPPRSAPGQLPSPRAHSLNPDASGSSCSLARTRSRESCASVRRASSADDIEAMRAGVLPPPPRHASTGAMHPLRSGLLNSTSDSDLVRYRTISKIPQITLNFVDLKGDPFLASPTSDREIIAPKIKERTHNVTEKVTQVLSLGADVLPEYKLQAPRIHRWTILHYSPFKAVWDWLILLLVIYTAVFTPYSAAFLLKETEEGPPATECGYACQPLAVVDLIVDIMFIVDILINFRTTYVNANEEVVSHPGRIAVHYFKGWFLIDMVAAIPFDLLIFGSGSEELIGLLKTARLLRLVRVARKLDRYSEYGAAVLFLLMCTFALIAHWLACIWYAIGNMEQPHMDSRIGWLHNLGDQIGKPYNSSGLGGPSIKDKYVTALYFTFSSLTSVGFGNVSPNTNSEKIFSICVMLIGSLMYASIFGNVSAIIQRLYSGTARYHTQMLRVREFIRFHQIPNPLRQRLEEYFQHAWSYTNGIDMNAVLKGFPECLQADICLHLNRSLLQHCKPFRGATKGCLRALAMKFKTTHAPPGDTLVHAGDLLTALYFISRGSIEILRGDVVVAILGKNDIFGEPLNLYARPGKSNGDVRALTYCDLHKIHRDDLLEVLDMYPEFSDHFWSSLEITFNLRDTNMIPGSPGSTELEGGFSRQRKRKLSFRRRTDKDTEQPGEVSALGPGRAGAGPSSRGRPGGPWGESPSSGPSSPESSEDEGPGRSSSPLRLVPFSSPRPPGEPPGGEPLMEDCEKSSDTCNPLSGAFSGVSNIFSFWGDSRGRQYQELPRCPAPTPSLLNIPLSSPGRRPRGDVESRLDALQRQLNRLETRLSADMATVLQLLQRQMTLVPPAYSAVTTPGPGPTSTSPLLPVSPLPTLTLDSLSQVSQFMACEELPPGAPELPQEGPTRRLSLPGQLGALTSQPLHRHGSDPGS

Compound	hERG current change (%, negative = inhibition) at 10uM
O=C1CC2OCC=C3CN4CCC56c7cc([N+](=O)[O-])ccc7N1C5C2C3CC46 (stereo not shown)	-22.4%
CCN1C(=O)c2cccc3c(NC(=O)c4ccccc4)ccc1c23	9.37%
COc1cccc(CNC(=O)COC(=O)c2cc(Br)c(Br)s2)c1	14.8%
COc1ccc(-n2nc(C(=O)NCC(=O)NCCCN3CC(C)CC(C)C3)c3ccccc3c2=O)cc1OC (stereo not shown)	-34%
COc1cc(CNCCc2ccc3c(c2)OCO3)cc(OC)c1OC.O=C(O)C(=O)O	-14.2%
COc1ccc(CCN(C)C2CCCN(S(C)(=O)=O)C2)cc1OC (stereo not shown)	-4.36%
CCC(=O)N1CCc2cc(Br)cc(S(=O)(=O)NCCN3CCCCC3CC)c21 (stereo not shown)	-20.4%
O=C(OCc1ccccc1)C1=NNC2C(=O)N(Cc3ccccc3)C(=O)C12 (stereo not shown)	16.2%
Cc1cccc2c1-c1sc(C(=O)Nc3ccccc3N3CCN(C)CC3)cc1CO2	-13.4%
Cn1[nH]c(-c2ccccc2)c(/C=N/O)c1=O	-15.1%
COc1ccc(O)c(-c2cc(-c3cccs3)[nH]n2)c1	0.169%
COc1ccc(N2CCN(CC(=O)NC(C)c3ccccc3)CC2)cc1 (stereo not shown)	20.6%
Cc1ccc(S(=O)(=O)Oc2ccc(/C=N/NC(=O)c3c(Cl)cnn3C)cc2)cc1	-8.14%
COCCN(C(=O)CSc1nnc(Nc2ccc(C)cc2)s1)c1c(N)n(CC(C)C)c(=O)[nH]c1=O	-7.66%
O=C(CCc1nnc2ccc(N3CCCC3)nn12)Nc1cc(F)ccc1F	-50.4%
Cc1ccc(OCC(=O)N2CCCC(N3CCN(c4ccc(F)cc4)CC3)C2)cc1 (stereo not shown)	-101%
CC1(C(=O)OCC(=O)Nc2cccc(S(=O)(=O)NC3=NCCCCC3)c2)CC1(Cl)Cl (stereo not shown)	10.7%
COc1ccc(C2C(C#N)=C(/N=C/N3CCOCC3)OC3=C2C(=O)CC(C)(C)C3)cc1OC (stereo not shown)	-13.5%
COc1ccccc1C1=NCc2nnc(CSC)n2-c2ccc(Cl)cc21	-19.1%
COc1ccc(Oc2cccc(Cl)c2CNC(=O)c2ccccc2C(=O)O)cc1	4.98%
FC(F)Oc1ccc(-c2c[n+]3c(n2-c2ccccc2)CCCCC3)cc1	-70.3%
Cc1ccccc1NN1C(=O)C=CC1=O	-8.26%

Compound	hERG current change (%, negative = inhibition) at 10uM
COCCCn1c(=O)c2sccc2n2c(CCCC(=O)NCc3ccccc3OC)nnc12	-19.9%
Cc1ccc(CNC(=O)c2ccccc2NC(=O)CN2CC(C)OC(C)C2)cc1 (stereo not shown)	-13.2%
COc1ccc(OCC(=O)N2CCN(C3CCC(c4ccccc4)CC3)CC2)cc1 (stereo not shown)	-54.4%
CN(C)c1ccc(/C=N/NC(=O)c2ccc(Cn3cc(Br)cn3)o2)cc1	-46.1%
CCOC(=O)N1CCN(C(=O)COC(=O)COc2c(C)cc(C)cc2C)CC1	-9.8%
Cc1c(O)ccc2cc(S(=O)(=O)c3ccccc3)c(=O)oc12	13.8%
CCc1ccc(C(=O)COC(=O)C2CCN(c3ccc(C(F)(F)F)cn3)CC2)cc1	-18%
O=C(NCCC(=O)N1CCC2(CC1)NCCc1[nH]cnc12)c1cccc(Br)c1	1.5%
C/C=C(\C)CN1CCC(Oc2cccc(C(=O)NCc3ccccn3)c2)CC1	-4.59%
O=C(c1cc(-c2ccc(Br)cc2)nc2ccccc12)N1CCC1	-44.4%
COc1ccc(CCn2c(=O)[nH]c3cc(C(=O)NCCN4CCOCC4)ccc3c2=O)cc1OC	0.353%
Cc1nn2c(NCCN3CCOCC3)c3c(nc2c1-c1ccccc1)CCCC3	-76.5%
CCCCC(=O)C1CCN(Cc2ccccc2)CC1	-34.5%
CCOc1ccc([N+](=O)[O-])cc1CNCCc1ccccc1.Cl	-45.5%
Fc1ccc(CNC2CCN(Cc3ccccc3)CC2)cc1	-65.3%
O=C(CS(=O)(=O)c1c[nH]c2ccccc12)NC1CCCCC1	-8.19%
CCN(Cc1cnn(C)c1)C(=O)c1ccc(OC2CCN(S(=O)(=O)N(C)C)CC2)cc1	19.1%
CCCNC(=O)CN(C)S(=O)(=O)c1c(C)cc(C)cc1C	6.62%
CCOc1ccc(C(=O)Nc2ccc(N3CCN(C)CC3)cc2)cc1	-50.2%
Cc1nc2ccccn2c1-c1csc(NCc2ccco2)n1	-74.6%
Fc1ccc(CNCc2ccc(Br)cc2)cc1	-28.5%
